# Values without a mark were called inactive. Inconclusive results are not listed. A call without a number means that no potency is given here. Activity calls are given as the source filed them. Unless noted, calls follow the shape of the dose curve; as a rule, active = well fitted curve in the direction sought with a large enough effect; inconclusive = small, poorly fitted or top-dose-only effect, or another doubt; inactive = no such curve, though single readings can be large; an effect the other way counts as inactive or inconclusive.
# How the values were obtained:
# [1] = target: Rap guanine nucleotide exchange factor 3 (Homo sapiens) (UniProt O95398); test: Confirmatory qHTS for agonist of cAMP-regulated guanine nucleotide exchange factor 3 (EPAC1) (AID 1645881);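 also: EPAC1 catalysed release of BODIPY-GDP from Rap1B seen as fluorescence loss; nearly all actives have a fitted effect of over 75% in size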
# [2] = target: Rap guanine nucleotide exchange factor 4 (Homo sapiens) (UniProt Q8WZA2); test: Confirmatory qHTS for agonist of cAMP-regulated guanine nucleotide exchange factor 4 (EPAC2) (AID 1645884);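 also: nucleotide exchange releases bodipy-GDP from Rap1 and this lowers its fluorescence; nearly all actives have a fitted effect of over 65% in size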
# [3] = target: Rap guanine nucleotide exchange factor 4 (Homo sapiens) (UniProt Q8WZA2); test: Confirmatory qHTS for antagonist of cAMP-regulated guanine nucleotide exchange factor 4 (EPAC2) (AID 1645885); also: nearly all actives have a fitted effect of over 25% in size; also: potency is read from the fitted curve at half-maximal effect
# [4] = target: Rap guanine nucleotide exchange factor 3 (Homo sapiens) (UniProt O95398); test: Counterscreen qHTS for agonist of cAMP-regulated guanine nucleotide exchange factor 3 (EPAC1) (AID 1645889); also: nearly all actives have a fitted effect of over 40% in size
# Outline: (§1)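 Rap1B–BODIPY-GDP (250 nM) with 50 uM GDP; compounds pin-transferred to 9.74 nM–152 uM final (activator) or from 7.32 nM upwards (inhibitor). Fluorescence Ex/Em 480/540 nm read at 5 and 30 min, then after adding cAMP or buffer, at room temperature.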
# [5] = AP1 Signaling Pathway (AID 357; active = well fitted curve in either direction with a large enough effect, not every such curve was filed as active;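 also: ME-180 reporter cells stimulated with EGF at its EC50 level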); settings: ME-180 (cervical carcinoma) AP-1-bla reporter, EGF-induced, beta-lactamase ratio, 5 h; at 7.69 µM (top of the series) unless noted
# Outline: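 AP-1-bla ME-180 cells, Opti-MEM + 0.5% dialyzed FBS, plated overnight 37 °C. Cpd titration + EC50 EGF, 5 h 37 °C. CCF4 2.5 h RT; ex 405, em 460/530 ratio → %activity, AC50.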
# [6] = NFAT Signaling Pathway (AID 444; active = well fitted curve in either direction with a large enough effect, not every such curve was filed as active;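 also: carbachol stimulus at about its EC50 of 1 µM final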); settings: Jurkat NFAT-bla M1, carbachol, beta-lactamase ratio, 5 h; at 7.69 µM (top of the series) unless noted
# Outline: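 Jurkat cells with NFAT-driven β-lactamase reporter and co-expressed M1 receptor, stimulated with carbachol (final 1 uM, ~EC50), compound titration, 5 h at 37 °C. CCF4 loaded 1 h at RT; 460/530 nm ratio gave %activity and AC50.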
# [7] = Stat Signaling Pathway (AID 446; active = well fitted curve in either direction with a large enough effect, not every such curve was filed as active;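 also: ME-180 cervical cancer cells given 40 pM IL-6 alongside compound; SIE-controlled beta-lactamase reporter measured as 460/530 nm FRET emission ratio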)
# Outline: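 IL-6/STAT signaling read in ME-180 cells via an SIE beta-lactamase reporter. Stimulus was 40 pM IL-6 (its AC50) for 5 hrs, so both activation and inhibition register.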
# [8] = target: Glucocorticoid receptor (Homo sapiens) (UniProt P04150); test: GR-GFP Redistribution (AID 450;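 active = compounds whose dose series gives a full or clear partial fitted curve of increased nuclear translocation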; also: potency is read from the fitted curve at half-maximal effect); settings: U2OS GR-GFP nuclear translocation, laser cytometry, 2 h
# [9] = target: Rap guanine nucleotide exchange factor 3 (Homo sapiens) (UniProt O95398); test: Counterscreen qHTS for antagonist of cAMP-regulated guanine nucleotide exchange factor 3 (EPAC1) (AID 1645888);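 also: fluorescence loss as bound BODIPY-GDP is released from Rap1B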
# Outline: as §1
# [10] = target: Tumor susceptibility gene 101 protein (Homo sapiens) (UniProt Q99816); test: qHTS Assay for Iinhibitors of HIV-1 Budding by Blocking the Interaction of PTAP/TSG101: Hit Validation (AID 651600); also: nearly all actives have a fitted effect of over 70% in size; also: potency is read from the fitted curve at half-maximal effect
# Outline: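 Fluorescence polarization binding assay: Tsg101 binding domain (10 uM final) pre-dispensed with compounds, then FITC-labeled PTAP-motif peptide (50 nM final) added; 20 min at r.t. in HEPES pH 7.5 buffer with NaCl, Tween 20, EDTA, TCEP.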
# [11] = target: Tyrosyl-DNA phosphodiesterase 1 (Homo sapiens) (UniProt Q9NUW8); test: Confirmation Assay for Inhibitors of Tyrosyl-DNA Phosphodiesterase (TDP1) (AID 489007); settings: recombinant human TDP1 enzymatic activity, dose-response; also: potency is read from the fitted curve at half-maximal effect; nearly all actives have a fitted effect of over 40% in size
# Outline: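 Tdp1 1 nM + cpd, 15 min RT; add biotin/phosphotyrosine-FITC oligo 15 nM, 5 min RT; add AS donor/acceptor beads 10 ug/ml, 10 min RT; read AlphaScreen. No-enzyme wells = max signal.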
# [12] = qHTS for Inhibitors of Plasmodium falciparum (DD2) proliferation (AID 504314);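 also: parasite DNA measured by SYBR Green fluorescence after red cell lysis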
# Outline: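 Fluorescence read-out (ex 485/em 535 nm) of SYBR Green-stained parasite DNA quantifies intraerythrocytic growth. Cultures at 0.3% parasitemia and 2.5% hematocrit were treated for 72 h; data normalized to DMSO and 0.29 uM artemisinin wells.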
# [13] = qHTS for Inhibitors of Plasmodium falciparum (GB4) proliferation (AID 504315); also: nearly all actives have a fitted effect of over 50% in size
# Outline: (§2)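 Erythrocytes infected with P. falciparum line (0.3% parasitemia, 2.5% hematocrit final) incubated with compounds 72 h at 37 °C, 5% CO2; SYBR Green lysis buffer added, fluorescence read next day. Normalized to 0.29 uM artemisinin and DMSO.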
# [14] = qHTS for Inhibitors of Plasmodium falciparum (7G8) proliferation (AID 504316); also: nearly all actives have a fitted effect of over 65% in size
# Outline: as §2
# [15] = qHTS for Inhibitors of Plasmodium falciparum (HB3) proliferation (AID 504318); also: nearly all actives have a fitted effect of over 60% in size
# Outline: as §2
# [16] = qHTS for Inhibitors of Plasmodium falciparum (CP250) proliferation (AID 504320)
# Outline: as §2
# Sequence of Rap guanine nucleotide exchange factor 3 (Homo sapiens) (O95398 whole entry, looked up): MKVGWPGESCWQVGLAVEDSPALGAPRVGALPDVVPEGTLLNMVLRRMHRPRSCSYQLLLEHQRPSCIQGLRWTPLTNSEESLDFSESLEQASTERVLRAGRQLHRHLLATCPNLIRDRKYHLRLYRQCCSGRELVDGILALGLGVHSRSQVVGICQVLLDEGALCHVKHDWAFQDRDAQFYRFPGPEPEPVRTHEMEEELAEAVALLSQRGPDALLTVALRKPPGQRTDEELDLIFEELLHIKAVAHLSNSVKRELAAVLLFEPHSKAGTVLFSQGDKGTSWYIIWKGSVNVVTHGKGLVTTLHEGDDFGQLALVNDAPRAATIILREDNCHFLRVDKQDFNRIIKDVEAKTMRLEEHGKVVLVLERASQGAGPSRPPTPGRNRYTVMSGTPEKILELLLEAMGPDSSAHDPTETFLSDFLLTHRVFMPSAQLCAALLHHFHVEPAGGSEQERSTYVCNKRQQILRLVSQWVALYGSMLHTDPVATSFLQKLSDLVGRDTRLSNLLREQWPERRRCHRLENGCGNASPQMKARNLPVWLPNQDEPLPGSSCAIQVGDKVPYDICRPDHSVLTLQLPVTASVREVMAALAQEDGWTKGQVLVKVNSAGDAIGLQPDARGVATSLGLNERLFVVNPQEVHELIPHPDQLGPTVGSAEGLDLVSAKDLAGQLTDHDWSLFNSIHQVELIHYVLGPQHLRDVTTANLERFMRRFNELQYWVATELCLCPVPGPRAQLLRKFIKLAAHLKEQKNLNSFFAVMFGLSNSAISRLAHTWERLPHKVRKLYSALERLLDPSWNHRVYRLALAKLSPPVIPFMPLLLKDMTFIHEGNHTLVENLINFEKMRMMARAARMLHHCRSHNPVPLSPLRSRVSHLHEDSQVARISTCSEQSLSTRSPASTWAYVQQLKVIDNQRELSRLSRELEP
# Sequence of Rap guanine nucleotide exchange factor 4 (Homo sapiens) (Q8WZA2 whole entry, looked up): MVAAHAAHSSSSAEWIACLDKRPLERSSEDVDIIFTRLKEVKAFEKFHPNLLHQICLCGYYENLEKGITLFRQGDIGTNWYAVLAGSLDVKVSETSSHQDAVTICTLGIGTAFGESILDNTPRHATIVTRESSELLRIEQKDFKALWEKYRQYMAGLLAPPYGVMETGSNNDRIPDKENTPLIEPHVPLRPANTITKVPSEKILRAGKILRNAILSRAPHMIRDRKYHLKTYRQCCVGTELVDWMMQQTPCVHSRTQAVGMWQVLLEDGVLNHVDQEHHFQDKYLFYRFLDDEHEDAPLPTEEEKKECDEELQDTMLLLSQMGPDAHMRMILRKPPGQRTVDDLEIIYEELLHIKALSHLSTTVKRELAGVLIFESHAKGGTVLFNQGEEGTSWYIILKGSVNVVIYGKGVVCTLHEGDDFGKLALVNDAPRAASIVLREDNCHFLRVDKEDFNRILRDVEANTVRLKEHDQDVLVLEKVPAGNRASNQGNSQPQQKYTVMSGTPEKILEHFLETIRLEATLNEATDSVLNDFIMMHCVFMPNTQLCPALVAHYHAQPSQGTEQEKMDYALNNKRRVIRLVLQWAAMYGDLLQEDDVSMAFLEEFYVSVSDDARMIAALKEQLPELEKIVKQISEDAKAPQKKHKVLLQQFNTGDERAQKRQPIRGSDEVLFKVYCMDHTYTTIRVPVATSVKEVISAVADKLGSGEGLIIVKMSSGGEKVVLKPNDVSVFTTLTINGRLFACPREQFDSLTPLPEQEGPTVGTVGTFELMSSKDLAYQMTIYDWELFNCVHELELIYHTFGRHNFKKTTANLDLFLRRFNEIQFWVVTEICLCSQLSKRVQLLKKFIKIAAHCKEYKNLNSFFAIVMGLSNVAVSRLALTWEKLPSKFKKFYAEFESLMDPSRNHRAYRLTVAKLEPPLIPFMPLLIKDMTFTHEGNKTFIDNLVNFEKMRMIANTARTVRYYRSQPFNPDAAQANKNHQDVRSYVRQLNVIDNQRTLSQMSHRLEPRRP
# Sequence of Tumor susceptibility gene 101 protein (Homo sapiens) (Q99816 whole entry, looked up, the tested form may be a part): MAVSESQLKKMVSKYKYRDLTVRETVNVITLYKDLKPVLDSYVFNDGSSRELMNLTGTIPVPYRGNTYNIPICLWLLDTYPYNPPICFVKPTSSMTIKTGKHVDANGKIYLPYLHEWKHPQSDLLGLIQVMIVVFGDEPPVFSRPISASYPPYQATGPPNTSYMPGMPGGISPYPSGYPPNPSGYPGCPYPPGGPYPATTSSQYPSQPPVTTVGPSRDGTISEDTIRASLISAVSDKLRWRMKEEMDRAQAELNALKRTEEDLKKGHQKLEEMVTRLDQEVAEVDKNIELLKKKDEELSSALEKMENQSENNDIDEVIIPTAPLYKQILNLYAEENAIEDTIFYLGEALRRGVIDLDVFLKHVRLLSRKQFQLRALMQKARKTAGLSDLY
# Sequence of Tyrosyl-DNA phosphodiesterase 1 (Homo sapiens) (Q9NUW8 whole entry, looked up): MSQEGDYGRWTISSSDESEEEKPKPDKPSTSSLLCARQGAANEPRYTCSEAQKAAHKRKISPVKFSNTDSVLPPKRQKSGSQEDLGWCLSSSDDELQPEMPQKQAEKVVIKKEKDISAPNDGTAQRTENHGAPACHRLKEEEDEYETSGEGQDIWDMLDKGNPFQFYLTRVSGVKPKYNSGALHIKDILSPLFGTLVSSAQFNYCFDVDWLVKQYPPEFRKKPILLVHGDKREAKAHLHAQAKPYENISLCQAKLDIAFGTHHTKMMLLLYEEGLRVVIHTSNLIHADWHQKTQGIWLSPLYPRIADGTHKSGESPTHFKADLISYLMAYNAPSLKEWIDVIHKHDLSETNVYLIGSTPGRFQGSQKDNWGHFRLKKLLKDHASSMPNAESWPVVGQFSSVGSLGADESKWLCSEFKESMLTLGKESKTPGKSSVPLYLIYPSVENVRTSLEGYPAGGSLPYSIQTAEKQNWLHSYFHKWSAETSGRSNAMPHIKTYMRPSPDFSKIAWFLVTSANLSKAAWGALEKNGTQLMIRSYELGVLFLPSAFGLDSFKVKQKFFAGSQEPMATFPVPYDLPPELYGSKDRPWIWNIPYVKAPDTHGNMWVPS
# Sequence of Glucocorticoid receptor (Homo sapiens) (P04150 whole entry, looked up): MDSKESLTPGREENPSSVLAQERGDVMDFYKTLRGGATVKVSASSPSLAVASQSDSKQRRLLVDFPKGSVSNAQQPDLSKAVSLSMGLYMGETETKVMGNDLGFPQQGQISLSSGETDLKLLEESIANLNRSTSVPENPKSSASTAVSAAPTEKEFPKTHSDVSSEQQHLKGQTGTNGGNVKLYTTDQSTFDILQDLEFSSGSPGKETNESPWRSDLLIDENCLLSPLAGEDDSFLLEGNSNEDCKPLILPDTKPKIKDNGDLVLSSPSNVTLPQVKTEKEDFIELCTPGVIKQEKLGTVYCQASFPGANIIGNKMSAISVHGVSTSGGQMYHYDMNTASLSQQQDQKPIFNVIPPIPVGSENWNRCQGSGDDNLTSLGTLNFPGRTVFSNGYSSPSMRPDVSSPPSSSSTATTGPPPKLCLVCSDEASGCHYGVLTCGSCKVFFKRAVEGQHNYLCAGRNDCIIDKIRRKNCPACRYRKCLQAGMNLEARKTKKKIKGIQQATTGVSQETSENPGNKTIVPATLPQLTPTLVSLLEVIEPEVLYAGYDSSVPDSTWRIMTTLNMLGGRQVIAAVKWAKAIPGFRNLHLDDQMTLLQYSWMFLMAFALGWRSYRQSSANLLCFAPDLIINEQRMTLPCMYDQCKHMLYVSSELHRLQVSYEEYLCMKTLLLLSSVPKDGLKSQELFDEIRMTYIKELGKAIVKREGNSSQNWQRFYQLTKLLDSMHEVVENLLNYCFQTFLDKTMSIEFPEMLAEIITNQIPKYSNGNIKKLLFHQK
smiles,measurement,setting,value
COc1ccc(CCNc2oc(-c3ccc(C)cc3)nc2C#N)cc1OC,Potency,[1],inactive
same,activation,[2],"5.59% [at 17.1 µM, percent relative to cAMP agonist control]"
same,Potency,[3],inactive
same,activation,[4],26.9% [at 30.8 µM]
CCOC(=O)C1CCCN(c2nc3ccccc3nc2C(C#N)C(=O)OC(C)C)C1 (stereo not drawn),"activity change, negative = inhibition",[5],-3.2% [at 17.2 µM]
same,"activity change, negative = inhibition",[6],-22.1% [at 17.2 µM]
same,outcome,[7],inactive
same,Potency,[8],> 20.6 µM
same,Potency,[1],inactive
same,activation,[2],"6.19% [at 17.1 µM, percent relative to cAMP agonist control]"
same,Potency,[3],inactive
same,"activity change, negative = inhibition",[9],0.815% [at 30.8 µM]
same,activation,[4],36.1% [at 30.8 µM]
O=C(CSc1nccn1Cc1ccc(Cl)cc1)Nc1ccc2c(c1)OCO2,Potency,[1],inactive
same,Potency,[2],inactive
same,Potency,[3],inactive
same,Potency,[4],inactive
CCCCN(Cc1ccccc1)C(=O)c1oc(=O)c2ccccc2c1-c1ccc(C)cc1,Potency,[1],inactive
same,Potency,[2],inactive
same,Potency,[3],inactive
same,Potency,[9],inactive
same,Potency,[4],inactive
C=CCn1c(=O)/c(=C/c2ccc(C)o2)s/c1=C(/C#N)C(=O)c1ccccc1,Potency,[10],18.3 µM (active)
same,Potency,[1],inactive
same,activation,[2],"3.1% [at 17.1 µM, percent relative to cAMP agonist control]"
same,Potency,[3],inactive
same,"activity change, negative = inhibition",[9],-7.69% [at 30.8 µM]
same,activation,[4],34.7% [at 30.8 µM]
NS(=O)(=O)c1ccc(N=Nc2ccc(=O)[nH]c2O)cc1,Potency,[11],6.31 µM (active)
same,Potency,[1],inactive
same,activation,[2],"-0.407% [at 17.1 µM, percent relative to cAMP agonist control]"
same,Potency,[3],inactive
same,"activity change, negative = inhibition",[9],-5.26% [at 30.8 µM]
same,activation,[4],-0.888% [at 30.8 µM]
CCCc1nc2c(Cl)cc(C(F)(F)F)cn2c1Cc1ccc(OC)cc1C,Potency,[1],inactive
same,activation,[2],"5.33% [at 17.1 µM, percent relative to cAMP agonist control]"
same,Potency,[3],inactive
same,"activity change, negative = inhibition",[9],-8.15% [at 30.8 µM]
same,activation,[4],14.3% [at 30.8 µM]
CC(=O)NC(C)(c1ccccc1)c1nc(-c2cccc(C(F)(F)F)c2)cs1 (stereo not drawn),Potency,[1],inactive
same,Potency,[2],inactive
same,Potency,[3],inactive
same,Potency,[4],inactive
O=C(NCc1cccc(Cl)c1)c1ccc(S(=O)(=O)Nc2cccc(C(F)(F)F)c2)cc1,Potency,[1],inactive
same,Potency,[2],inactive
same,Potency,[3],inactive
same,Potency,[4],inactive
CC(C)CCNC(=O)c1onc(CSc2ccccn2)c1C(=O)NCCC(C)C,Potency,[1],inactive
same,Potency,[2],inactive
same,Potency,[3],inactive
same,Potency,[4],inactive
CCN(CC)c1nc2ccccc2nc1C(C#N)C(=O)NCCc1ccccc1 (stereo not drawn),Potency,[10],6.51 µM (active)
same,Potency,[1],inactive
same,Potency,[2],inactive
same,Potency,[3],84.9 µM (active)
same,Potency,[9],inactive
COc1ccc(C(CC(=O)N2CCCC2)c2c(OC)cc(OC)c3c(-c4ccccc4)cc(=O)oc23)cc1 (stereo not drawn),Potency,[11],2.24 µM (active)
same,Potency,[1],inactive
same,Potency,[2],inactive
same,Potency,[3],inactive
same,Potency,[9],inactive
CC1(C)Cc2c(C#N)c(N3CCN(C(=O)c4ccco4)CC3)nc(-c3ccco3)c2CS1,Potency,[8],> 20.6 µM
same,Potency,[1],inactive
same,Potency,[2],inactive
same,Potency,[3],inactive
same,Potency,[9],inactive
same,Potency,[4],inactive
Cn1cc(S(=O)(=O)Nc2cccc(F)c2)c(=O)n(C)c1=O,Potency,[1],inactive
same,activation,[2],"0% [at 17.1 µM, percent relative to cAMP agonist control]"
same,Potency,[3],inactive
same,"activity change, negative = inhibition",[9],-13.5% [at 30.8 µM]
same,activation,[4],-7.11% [at 30.8 µM]
COc1cc(O)c(C=NN2C(=O)CSC2=S)c(OC)c1,Potency,[1],inactive
same,Potency,[2],inactive
same,Potency,[3],inactive
same,Potency,[9],inactive
same,Potency,[4],inactive
COC(=O)C1=C(C)N(Cc2ccccc2)C(=O)N[C@H]1c1cccc(C(F)(F)F)c1,outcome,[12],inactive
same,outcome,[13],inactive
same,outcome,[14],inactive
same,outcome,[15],inactive
same,outcome,[16],inactive
same,Potency,[1],inactive
same,activation,[2],"7.76% [at 17.1 µM, percent relative to cAMP agonist control]"
same,Potency,[3],inactive
same,"activity change, negative = inhibition",[9],-21.1% [at 30.8 µM]
same,activation,[4],10.2% [at 30.8 µM]
O=C1NC(=O)/C(=C/c2ccc(-c3cc(C(=O)O)ccc3Cl)o2)S1,Potency,[1],inactive
same,activation,[2],"7.65% [at 17.1 µM, percent relative to cAMP agonist control]"
same,Potency,[3],inactive
same,"activity change, negative = inhibition",[9],4.91% [at 30.8 µM]
same,activation,[4],8.4% [at 30.8 µM]
Cc1c2ccccc2nc2c(F)c(NC(C)C)c(F)c(F)c12,Potency,[10],inactive
same,Potency,[1],inactive
same,Potency,[2],inactive
same,Potency,[3],inactive
same,Potency,[9],inactive
O=C1/C(=C/c2ccco2)Oc2c1ccc(O)c2CN1CCCCC1,Potency,[10],32.6 µM (active)
same,Potency,[1],inactive
same,Potency,[2],inactive
same,Potency,[3],84.9 µM (active)
same,Potency,[9],inactive
same,Potency,[4],inactive
